Test results reported in PubChem BioAssay AID1159580 (chemical genetic matrix, 2015).
The whole screen tested about 5,500 compounds, of which about 2,000 (36%) were called active. Inconclusive results (about 18%) are left out. Rule as the data show it: active = normalized growth mostly below about 0.91 (no sharp cut-off); inconclusive = no clear call, values can overlap the other calls; inactive = mostly above about 0.92. The list shows a part of the results.

Assay: chemical genetic growth profiling, strain panel (AID 1159580);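 also: tested at 20 µM; growth read once vehicle control cultures reached saturation at 30 °C; 1 = growth at the plate median or of vehicle wells; lower values mean less growth of the strain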
Settings: growth OD
[1] = S. cerevisiae deletion strains, locus YDL101C, strain DUN1, hits give low values
[2] = S. cerevisiae deletion strains, locus YHR030C, strain SLT2, hits give low values
[3] = S. cerevisiae deletion strains, locus YAL013W, strain DEP1, hits give low values
[4] = S. cerevisiae deletion strains, locus YBR229C, strain ROT2, hits give low values
[5] = S. cerevisiae deletion strains, locus YCL061C, strain MRC1, hits give low values
[6] = S. cerevisiae deletion strains, locus YDR150W, strain NUM1, hits give low values
[7] = S. cerevisiae deletion strains, locus YEL061C, strain CIN8, hits give low values
[8] = S. cerevisiae deletion strains, locus YGR078C, strain PAC10, hits give low values
[9] = S. cerevisiae deletion strains, locus YHR087W, strain rtc3, hits give low values
[10] = S. cerevisiae deletion strains, locus YJL187C, strain SWE1, hits give low values
[11] = S. cerevisiae deletion strains, locus YJR043C, strain POL32, hits give low values
[12] = S. cerevisiae deletion strains, locus YJR075W, strain HOC1, hits give low values
[13] = S. cerevisiae deletion strains, locus YKL190W, strain CNB1, hits give low values
[14] = S. cerevisiae deletion strains, locus YLR039C, strain RIC1, hits give low values
[15] = S. cerevisiae deletion strains, locus YLR058C, strain SHM2 (second series), hits give low values
[16] = S. cerevisiae deletion strains, locus YLR085C, strain ARP6, hits give low values
[17] = S. cerevisiae deletion strains, locus YLR262C, strain YPT6, hits give low values
[18] = S. cerevisiae deletion strains, locus YML094W, strain GIM5, hits give low values
[19] = S. cerevisiae deletion strains, locus YMR219W, strain ESC1, hits give low values
[20] = S. cerevisiae deletion strains, locus YMR263W, strain SAP30, hits give low values
[21] = S. cerevisiae deletion strains, locus YNL153C, strain GIM3, hits give low values
[22] = S. cerevisiae deletion strains, locus YNL298W, strain CLA4 (second series), hits give low values
[23] = S. cerevisiae deletion strains, locus YNL322C, strain KRE1, hits give low values
[24] = S. cerevisiae deletion strains, locus YNR030W, strain Alg12, hits give low values
[25] = S. cerevisiae deletion strains, locus YPL055C, strain LGE1, hits give low values
[26] = S. cerevisiae deletion strains, locus YPL241C, strain CIN2, hits give low values
[27] = S. cerevisiae deletion strains, locus YPR135W, strain CTF4, hits give low values

Measured: normalized growth

O=C(ON=C1CCCCC1)c1ccc([N+](=O)[O-])cc1
inactive: S. cerevisiae deletion strains, locus YAR019C, strain CDC15, hits give low values 0.949 | S. cerevisiae deletion strains, locus YBL105C, strain PKC1, hits give low values 0.959 | S. cerevisiae deletion strains, locus YBR135W, strain CKS1, hits give low values 0.947 | S. cerevisiae deletion strains, locus YBR136W, strain MEC1, hits give low values 0.956 | S. cerevisiae deletion strains, locus YBR160W, strain CDC28, hits give low values 0.959 | S. cerevisiae deletion strains, locus YDL017W, strain CDC7, hits give low values 0.952 | S. cerevisiae deletion strains, locus YDL028C, strain MPS1, hits give low values 0.95 | [1] 0.954 | S. cerevisiae deletion strains, locus YDL108W, strain KIN28, hits give low values 0.948 | S. cerevisiae deletion strains, locus YDL132W, strain cdc53, hits give low values 0.944 | S. cerevisiae deletion strains, locus YDL214C, strain PRR2, hits give low values 0.849 | S. cerevisiae deletion strains, locus YDR052C, strain DBF4, hits give low values 0.962 | S. cerevisiae deletion strains, locus YDR054C, strain cdc34, hits give low values 0.948 | S. cerevisiae deletion strains, locus YDR226W, strain ADK1, hits give low values 0.948 | S. cerevisiae deletion strains, locus YDR477W, strain SNF1, hits give low values 0.833 | S. cerevisiae deletion strains, locus YER123W, strain YCK3, hits give low values 0.817 | S. cerevisiae deletion strains, locus YER133W, strain GLC7, hits give low values 0.762 | S. cerevisiae deletion strains, locus YFL009W, strain cdc4, hits give low values 0.942 | S. cerevisiae deletion strains, locus YFL029C, strain CAK1, hits give low values 0.938 | S. cerevisiae deletion strains, locus YFR003C, strain YPI1, hits give low values 0.953 | S. cerevisiae deletion strains, locus YFR019W, strain FAB1, hits give low values 0.886 | S. cerevisiae deletion strains, locus YFR028C, strain CDC14, hits give low values 0.942 | S. cerevisiae deletion strains, locus YGR040W, strain KSS1, hits give low values 0.828 | S. cerevisiae deletion strains, locus YGR052W, strain FMP48, hits give low values 0.843 | S. cerevisiae deletion strains, locus YGR092W, strain DBF2, hits give low values 0.889 | S. cerevisiae deletion strains, locus YHR079C, strain IRE1, hits give low values 0.784 | S. cerevisiae deletion strains, locus YHR082C, strain KSP1, hits give low values 0.901 | S. cerevisiae deletion strains, locus YHR205W, strain SCH9, hits give low values 0.829 | S. cerevisiae deletion strains, locus YIL147C, strain SLN1, hits give low values 0.946 | S. cerevisiae deletion strains, locus YJL095W, strain BCK1, hits give low values 0.771 | S. cerevisiae deletion strains, locus YJL128C, strain PBS2, hits give low values 0.981 | S. cerevisiae deletion strains, locus YJL157C, strain FAR1, hits give low values 0.82 | S. cerevisiae deletion strains, locus YJR016C, strain ILV3, hits give low values 0.953 | S. cerevisiae deletion strains, locus YJR066W, strain TOR1 (second series), hits give low values 0.814 | S. cerevisiae deletion strains, locus YJR066W, strain TOR1, hits give low values 0.838 | S. cerevisiae deletion strains, locus YKL048C, strain ELM1, hits give low values 0.974 | S. cerevisiae deletion strains, locus YKL067W, strain YNK1, hits give low values 0.865 | S. cerevisiae deletion strains, locus YKL101W, strain HSL1, hits give low values 0.881 | S. cerevisiae deletion strains, locus YKL193C, strain SDS22, hits give low values 0.934 | S. cerevisiae deletion strains, locus YKL203C, strain TOR2, hits give low values 0.888 | S. cerevisiae deletion strains, locus YLR133W, strain CKI1, hits give low values 0.874 | S. cerevisiae deletion strains, locus YLR403W, strain SFP1, hits give low values 0.783 | S. cerevisiae deletion strains, locus YML070W, strain DAK1, hits give low values 0.819 | S. cerevisiae deletion strains, locus YMR001C, strain CDC5, hits give low values 0.947 | S. cerevisiae deletion strains, locus YMR205C, strain PFK2 (second series), hits give low values 0.876 | S. cerevisiae deletion strains, locus YMR277W, strain FCP1, hits give low values 0.938 | S. cerevisiae deletion strains, locus YNL006W, strain LST8, hits give low values 0.943 | S. cerevisiae deletion strains, locus YNL020C, strain ARK1, hits give low values 0.876 | S. cerevisiae deletion strains, locus YNL161W, strain CBK1, hits give low values 0.941 | S. cerevisiae deletion strains, locus YNL183C, strain NPR1, hits give low values 0.916 | S. cerevisiae deletion strains, locus YNL207W, strain RIO2, hits give low values 0.944 | S. cerevisiae deletion strains, locus YNL222W, strain SSU72, hits give low values 0.948 | S. cerevisiae deletion strains, locus YNL307C, strain MCK1 (second series), hits give low values 0.851 | S. cerevisiae deletion strains, locus YOL078W, strain AVO1, hits give low values 0.937 | S. cerevisiae deletion strains, locus YOL136C, strain PFK27, hits give low values 0.85 | S. cerevisiae deletion strains, locus YOR061W, strain CKA2, hits give low values 0.867 | S. cerevisiae deletion strains, locus YOR119C, strain RIO1, hits give low values 0.877 | S. cerevisiae deletion strains, locus YOR231W, strain MKK1, hits give low values 0.826 | S. cerevisiae deletion strains, locus YOR329C, strain SCD5, hits give low values 0.949 | S. cerevisiae deletion strains, locus YPL031C, strain PHO85, hits give low values 0.78 | S. cerevisiae deletion strains, locus YPL153C, strain RAD53, hits give low values 0.794 | S. cerevisiae deletion strains, locus YPL204W, strain HRR25, hits give low values 0.784 | S. cerevisiae deletion strains, locus YPL209C, strain IPL1, hits give low values 0.952 | S. cerevisiae deletion strains, locus YPR025C, strain CCL1, hits give low values 0.948 | S. cerevisiae deletion strains, locus YPR106W, strain ISR1, hits give low values 0.969 | S. cerevisiae deletion strains, locus YPR111W, strain DBF20, hits give low values 0.968 | S. cerevisiae deletion strains, strain NNK1, hits give low values 0.972 | S. cerevisiae deletion strains, strain TSCII, hits give low values 0.936
active: [2] 0.576 | S. cerevisiae deletion strains, locus YLR113W, strain HOG1, hits give low values 0.69 | S. cerevisiae deletion strains, locus YPL256C, strain CLN2, hits give low values 0.829

O=[N+]([O-])c1ccc(S(=O)(=O)N2CCCCC2)cc1
inactive: [3] 0.994 | [4] 0.985 | [5] 0.976 | [1] 0.977 | S. cerevisiae deletion strains, locus YDL134C, strain PPH21, hits give low values 1 | [6] 0.962 | [7] 0.978 | [8] 1 | S. cerevisiae deletion strains, locus YGR229C, strain SMI1, hits give low values 1 | [2] 1 | [9] 0.994 | [10] 0.982 | [11] 0.992 | [12] 0.985 | [13] 1 | [14] 1.01 | [15] 0.997 | [16] 0.925 | [17] 1.03 | [18] 0.999 | [19] 0.989 | [20] 0.972 | S. cerevisiae deletion strains, locus YMR307W, strain GAS1, hits give low values 0.943 | S. cerevisiae deletion strains, locus YNL128W, strain TEP1, hits give low values 1 | [21] 0.975 | [22] 0.991 | [23] 0.996 | [24] 0.989 | [25] 0.976 | [26] 0.991 | [27] 0.938

O=[N+]([O-])c1ccc(OCCO)c([N+](=O)[O-])c1
inactive: [3] 1 | [4] 0.978 | [5] 1.04 | [1] 1.01 | [6] 0.981 | [7] 0.954 | [8] 1.02 | [2] 1.23 | [9] 0.991 | [10] 0.991 | [11] 1.01 | [12] 1.03 | [13] 1 | [14] 1.18 | [15] 0.998 | [16] 1 | [17] 1.14 | [18] 1 | [19] 0.993 | [20] 1.01 | [21] 1.01 | [22] 0.987 | [23] 0.982 | [24] 0.997 | S. cerevisiae deletion strains, locus YOL006C, strain TOP1, hits give low values 1.01 | [25] 0.989 | [26] 0.996 | [27] 1.11 | S. cerevisiae strains, strain wild type, hits give low values 0.986
